Test results published in PubChem BioAssay AID504832 (National Center for Advancing Translational Sciences (NCATS), 2011).
In all, about 310,000 compounds went through this assay and about 18,000 (5.8%) were called active. About 22% were inconclusive and are not listed. The sample holds actives, similar compounds and a random draw of the others, so the mix is not that of the screen. Values without a mark were called inactive. Calls come from the whole dose curve; as a rule, active = well fitted inhibition curve with a large enough effect; inconclusive = small, poorly fitted or top-dose-only effect, or another doubt; inactive = no such curve, though single readings can be large or run the other way.

Experiment: Primary qHTS for delayed death inhibitors of the malarial parasite plastid, 48 hour incubation
Conditions: P. falciparum luciferase growth in erythrocytes; series mostly up to 28.7 µM; activity change, negative = inhibition: at the top concentration
How it was run: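 Here the parasites carry a stable luciferase gene and grow inside erythrocytes in Albumax-based RPMI medium with compound for one erythrocytic cycle. Activity is scored as loss of luminescent signal.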
% is set by controls: 0 for no effect and ±100 for the full control effect; potency is the fitted concentration of half-maximal effect.

Row | Structure (SMILES) | activity change, negative = inhibition [%] | Potency
1 | OCC1(Cc2ccccc2)CCN(Cc2cc3ccccc3o2)CC1 | -33 | 
2 | CN1CCN(C(=S)SCC(=O)Nc2ccc(Cl)cc2C(=O)c2ccccc2)CC1 | 0 | 
3 | COc1cc(CN2CCC(C(N)=O)CC2)ccc1OCc1ccccc1 | 119 | 
4 | Cc1ccc(Cl)c(OCC(=O)N2CCc3ccccc3C2)c1 | 24.2 | 
5 | O=C(CN1CCN(C(=O)c2ccco2)CC1)Nc1ccc(Cl)c(C(F)(F)F)c1 | -1.32 | 
6 | CC(=O)NS(=O)(=O)c1ccc2c(c1)Cc1cc(S(=O)(=O)NC(C)=O)ccc1-2 | 20.5 | 
7 | COc1ccc(-c2c(-c3ccc(OC)cc3O)nc(C)nc2C(F)(F)F)cc1 |  | 7.38 µM (active)
8 | O=C(Nc1ccc(C2CC2(Cl)Cl)cc1)c1cccc([N+](=O)[O-])c1 (centres undefined) | -0.243 | 
9 | Cc1cc(O)c(C2(O)C(=O)Nc3ccccc32)cc1C (centres undefined) | -8.28 | 
10 | COc1ccc(-c2nnc(SC(C)C(=O)NC3CC3)o2)cc1 (centres undefined) |  | 10.4 µM (active)
11 | O=C(COC(=O)c1cc(=O)[nH]c2ccccc12)NCc1cccc(Cl)c1 | -24.3 | 
12 | Cc1ccc(C)n1C(Cc1ccccc1)C(=O)O (centres undefined) | 4.96 | 
13 | Cc1ccccc1NC(=O)Cc1nc(COC(=O)c2cccnc2Cl)cs1 | -12.1 | 
14 | OC(c1nc2ccc(F)cc2[nH]1)C(O)c1nc2ccc(F)cc2[nH]1 (centres undefined) | 11.2 | 
15 | CCNC(=S)Nc1cccc(Cl)c1C | -16.4 | 
16 | Cc1ccc(C(=O)Nc2ncccc2C)cc1S(=O)(=O)N1CCOCC1 | -10 | 
17 | C=CCn1c(SCC(=O)NCCCO)nc2sc3c(c2c1=O)CCC3 | -8.06 | 
18 | CC(OC(=O)CN1C(=O)C2CCCCC2C1=O)C(=O)Nc1ncc(Cl)cc1Cl (centres undefined) | -0.453 | 
19 | Oc1ccc2ccccc2c1C=Nc1ccccc1 | 24.6 | 
20 | CCN(CC)c1ccc([N+](=O)[O-])cc1C(=O)O | -8.48 | 
21 | Cn1nc([N+](=O)[O-])nc1Sc1ccc(C(C)(C)C)cc1 |  | 13.1 µM (active)
22 | CCN1CCN(c2nc(Nc3cc(OC)ccc3OC)nc(Nc3cc(OC)ccc3OC)n2)CC1 |  | 9.28 µM (active)
23 | C=CCOc1ccc(/C=C/C(=O)OC(C)C(=O)Nc2ccc(NC(C)=O)cc2)cc1 (centres undefined) | 32.7 | 
24 | Cc1ccccc1CSCCNC(=O)c1ccc(N(C)S(=O)(=O)c2ccccc2)cc1 | -4.77 | 
25 | O=C(NCCCn1ccnc1)c1cc(Br)c(Br)s1 | -13 | 

Row | Structure (SMILES) | activity change, negative = inhibition [%] | Potency
26 | CCCCCn1c(=O)c(C(=O)Nc2c(C)n(C)n(-c3ccccc3)c2=O)c(O)c2ccccc21 | 122 | 
27 | COC(=O)c1ccc(CSc2ccc3nnc(-c4ccccc4)n3n2)o1 |  | 10.4 µM (active)
28 | COc1ccc(C(=O)ON=C2c3ccccc3-c3ccccc32)cc1OC | 22.3 | 
29 | Cc1cc(NC(C)C)n2c(nc3ccccc32)c1C#N | -23.9 | 
30 | Cc1ccccc1CN1C[C@@H]2C[C@@H](c3cn(C)nc3-c3ccccc3)N3CCC[C@@]23C1=O |  | 6.57 µM (active)
31 | COCCOC(=O)C1=C(C)Nc2nc(C)nn2C1c1ccccc1 (centres undefined) | 3.78 | 
32 | COc1ccc(-c2cc(C(=O)N3CCN(c4ccc(F)cc4)CC3)no2)cc1 | 1.13 | 
33 | CC(C)(C)NC(=O)Cn1cnc([N+](=O)[O-])n1 | 10.5 | 
34 | COC(=O)[C@@H](Cc1ccccc1)NC(=O)NCCc1ccccc1 | 12.7 | 
35 | CN(C(=O)c1cccc(OC2CCN(S(=O)(=O)N(C)C)CC2)c1)C1CCOC1 (centres undefined) | -0.341 | 
36 | O=C(CN1C(=O)C2C3CCC(C3)C2C1=O)Oc1ccc2ccccc2c1 (centres undefined) | 8.88 | 
37 | CCOC(=O)c1cnc2ccc(F)cc2c1Nc1ccc2c(c1)OCCO2 |  | 9.28 µM (active)
38 | CC(=O)Nc1ccc(S(=O)(=O)NC2Cc3ccccc3C2)cc1 | -8.94 | 
39 | Cc1cccc(Nc2nnc(SCC(=O)c3c(N)n(C4CC4)c(=O)[nH]c3=O)s2)c1C |  | 11.7 µM (active)
40 | COc1ccc(CN2C(=O)CN=C2Nc2ccc(C)cc2C)cc1 | -2.89 | 
41 | COc1ccc(C2CC(c3cccs3)=NN2C(=O)CCC(=O)O)cc1OC (centres undefined) | -0.475 | 
42 | CCCSc1nc(NCc2ccco2)c2c3c(sc2n1)COC(C)(CC)C3 (centres undefined) |  | 9.28 µM (active)
43 | COc1cc(C2C(C(=O)c3ccc(C)o3)=C(O)C(=O)N2CCc2ccccc2)ccc1O (centres undefined) | 56.4 | 
44 | COC(=O)C1=C(c2ccccc2OCc2ccccc2)C[C@@H]2CC[C@H]1N2C(=O)NCc1ccc(OC)cc1 |  | 13.1 µM (active)
45 | Cn1nc(C(C)(C)C)c([N+](=O)[O-])c1C(N)=O | 21.4 | 
46 | COc1ccc(NC(=O)C2=C(C)NC(=O)NC2c2ccccc2[N+](=O)[O-])cc1 (centres undefined) | -0.334 | 
47 | Cn1c(SCC(=O)N2CCCC2)nnc1-c1cccs1 | 20.1 | 
48 | Cc1cccc2sc(N(CCCN(C)C)C(=O)CCS(=O)(=O)c3ccccc3)nc12 | 22.4 | 
49 | Cc1cc(C)c(S(=O)(=O)Nc2c(C)n(C)n(-c3ccccc3)c2=O)cc1[N+](=O)[O-] | -7.18 | 
